Drawing on PubChem BioAssay (NCI), this text covers growth for 40 molecules.

Compounds without any hit were thinned out: in the full panel of roughly 83,000, 20% have a hit.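 Assay: single dose, 48 h. Readout: percent growth (0 = no net growth; negative = cell death). Active: <10.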 Calls of active or inactive are those of the source.

The subject of this experiment is OVCAR-4 ovarian. The experiment is described as follows: NCI-60 one-dose screen, 48 h (100 = growth as untreated, 0 = no growth, -100 = all killed). The note with it: 10 µM unless noted. The procedure:
Growth inhibition of the OVCAR-4 human tumor cell line is measured as a screen for anti-cancer activity. Cells are grown in 96 well plates and exposed to the test compound for 48 hours. Compounds are tested at a single concentration, which is 10^-5 M for most compounds. The reported endpoint is percent growth (GI% or GIPRCNT), where numbers from 0 - 100% represent growth inhibition, and numbers from -100% - 0 represent cell death. For example, a value of 40 represents 60% growth inhibition. A value of 0 means no net growth occurred over the course of the experiment. A value of -40 indicates 40% of cells at the beginning of the experiment died by the end of the experiment. A value of -100 means all cells are dead at the end of the experiment.
NCI-60 Human Tumor Cell Lines Screen was performed using the standard one-dose NCI protocol, which is described in more detail at https://dtp.cancer.gov/discovery_development/nci-60/default.htm.
Compounds with GIPRCNT values below 10 were considered active. Activity score was based on GIPRCNT using the following formula: […]
Score is 0 for GIPRCNT values of 100 or above, 50 for GIPRCNT values of 0, and 100 for GIPRCNT values of -100.
`C=CC(=O)Nc1cccc(Oc2nccc(Nc3nnc(C4CC4)s3)n2)c1`: the growth is 101% (inactive). In the case of `O=C(O)C1CCC(=O)N1C(=O)OCc1ccccc1` (stereo not given), the growth is 101% (inactive). The same measure for `O=C(COc1ccc(/C=C2\Oc3ccccc3C2=O)cc1)Nc1nc2ccccc2s1`: 89.9% (inactive); for `O=C1Nc2ccccc2/C1=C/c1cn(C(=O)c2c(Cl)cccc2Cl)c2ccccc12`: 50.4% (inactive); for `COC(=O)c1ccc(C2Nc3ccc(S(=O)(=O)Nc4ccc(C)c(C)c4)cc3C3OCCC23)cc1` (stereo not given): 82.8% (inactive). As for `Cc1ccc(C(=O)COc2cccc(/C=C3\Oc4ccccc4C3=O)c2)cc1`, the growth was 85.7% (inactive).

On to `OC(c1cccc(-n2ccc(C(F)(F)F)n2)c1)c1cnccc1NC1CCCCCC1` (stereo not given), for which the growth was 40.8% (inactive). In the case of `N#CC1=C(c2ccc(Br)cc2)NC(SCC(=O)c2ccc(Br)cc2)NC1=O` (stereo not given), the growth is 101% (inactive). Regarding `c1ccc2cc3nc4cc5ccccc5cc4nc3cc2c1`, the growth was 104% (inactive). In the case of `CC(=O)N1C(=S)NC(=O)C1Cn1c(-c2ccccc2)nc2ccccc21` (stereo not given), the growth was 102% (inactive). In the case of `COc1ccc(-c2ccc3c(c2)sc2nc(-c4ccc(F)cc4)cn23)cc1`, the growth is 73.6% (inactive). For `CCc1ccccc1-n1c(-c2ccc(Cl)cc2)cc(-c2ccc(Cl)cc2)c(C#N)c1=O`, the growth was 85.9% (inactive). As for `C[C@H]1[C@H]2[C@H]3CC[C@@H]4[C@@]5(C)C/C(=C/c6ccco6)C(=O)C(C)(C)[C@@H]5CC[C@@]4(C)[C@]3(C)CC[C@]23CO[C@]1(C)[C@@H](C(=O)/C=C\c1ccco1)C3`, the figure is 90.7% (inactive); as for `CCN1C(=O)N(CC)C2Nn3c(s/c(=C\c4cccc([N+](=O)[O-])c4)c3=O)=NC21` (stereo not given), 59.6% (inactive); as for `O=c1[nH][n+](-c2ccc(Cl)cc2)no1`, 83.5% (inactive). For `CC(C)C(=O)Nc1n[nH]c2cc(-c3cccc(NS(=O)(=O)C4CC4)c3)ccc12`, the growth was 52.8% (inactive). In the case of `CCCCCCCCCCCCCCCCCCOc1ccc(CC(=O)OCC[N+]2(C)CCCC2)cc1`, the growth was 87.3% (inactive). Regarding `Cc1cc(NCc2cc(Nc3ccnc4cc(Cl)ccc34)ccc2F)nc(N2CCSCC2)n1`, the growth is 14.4% (inactive). Consider `CC1=CN2C(=O)C3C4=C(CCCC4)SC3N=C2CN1c1c(C)cccc1C` (stereo not given), for which the growth is 93.3% (inactive).

On to `O=C(CC(SCc1ccccc1)c1ccccc1)c1ccccc1` (stereo not given), for which the growth was 90% (inactive).

Regarding `COc1cccc2c1C(=O)c1c(O)c3c(c(O)c1C2=O)CC(O)(/C(C)=N/NC(=O)CCCCC(=O)N/N=C(\C)C1(O)Cc2c(O)c4c(c(O)c2C(OC2CC(N)C(O)C(C)O2)C1)C(=O)c1c(OC)cccc1C4=O)CC3OC1CC(N)C(O)C(C)O1` (stereo not given), the growth was -9.94% [5 µM] (active).

In the case of `COc1ccc(OC)c(-c2c(C#N)c(-c3ccc(Cl)cc3)nc3c2c(-c2ccccc2)nn3-c2ccccc2)c1`, the growth is 102% (inactive). As for `Cc1ccc2nc3ccccc3c(NCc3ccccc3)c2c1`, the growth is 32.8% (inactive). On to `CN(C)CC1C(=O)O[C@H]2[C@H]1CC/C(COC(=O)c1cc3ccccc3[nH]1)=C\CC[C@@]1(C)O[C@@H]21` (stereo not given in full), for which the growth was -9.35% (active).

Consider `CN1C(=O)N(C)C2C1NN=c1s/c(=C\c3ccccc3)c(=O)n12` (stereo not given), for which the growth was 66.6% (inactive). The same measure for `COc1cccc(C(=O)NCCCNc2cc(-c3cn(-c4ccccc4)nc3-c3cccc(OC)c3)ccn2)c1`: 37.9% (inactive); for `NC(=S)N/N=C/Cc1ccccc1`: 65.5% (inactive). For the molecule `CCN(CC)CCN1C(=O)c2c(c(C)c3c(oc4cc(O)ccc43)c2C)C1=O`, the growth was -34.4% (active). The same measure for `CC(C)(C)CC(C)(C)Nc1c(-c2ccncc2)nc2cnccn12`: 84% (inactive); for `Cc1cc(=O)[nH]c(N=Nc2c(O)[nH]c3ccccc23)n1`: 118% (inactive). `NC(N)=NN=C(c1ccccc1)c1ccccc1`: the growth is 71% (inactive). Consider `c1coc(-c2c3ccc(=[N+]4CCCCC4)cc-3oc3cc(N4CCCCC4)ccc23)c1`, for which the growth is -41.9% (active). With `CCN1C(=O)N(CC)C2Nn3c(s/c(=C\c4ccc(Cl)cc4Cl)c3=O)=NC21` (stereo not given), the growth is 56.7% (inactive).

Regarding `COC(=O)[C@]12CC[C@@H](C)[C@H](C)[C@@H]1C1=CC[C@@H]3[C@@]4(C)C(C=O)=C[C@@](C)(COC(C)=O)[C@@H]4[C@H](O)C[C@@]3(C)[C@]1(C)CC2`, the growth was 9.81% (active). On to `Cc1ccc(S(=O)(=O)N/N=C\c2cc(Cl)ccc2O)cc1`, for which the growth is 102% (inactive). As for `CC1SC(c2ccc(OCc3ccccc3)cc2)N(NC(=O)C(O)(c2ccccc2)c2ccccc2)C1=O` (stereo not given), the growth was 54.7% (inactive).

Turning to `C=C(C)[C@@H]1CC=C2c3sc(-c4ccc(C)cc4)nc3C[C@@H](C)[C@]2(C)C1`, the growth is 98.2% (inactive). The same measure for `O=C(Nc1ccccc1)Nc1cccc(Oc2nnc(Cl)c3ccccc23)c1`: 0.217% (active). Consider `Cc1ccc(NS(=O)(=O)c2ccc3c(c2)C(=O)CC(c2ccc(C(=O)C(C)C)cc2)N3)cc1C` (stereo not given), for which the growth was 62.9% (inactive). For the molecule `Cc1occc1-c1n[nH]c(=S)n1N1C(=O)CSC1=S`, the growth was 107% (inactive).
